# Screens deposited in PubChem BioAssay by National Center for Advancing Translational Sciences (NCATS).
# DT40 TDP1 CPT: growth inhibition of DT40 Tdp1-/-;hTDP1 cells with camptothecin (screen for TDP1 inhibitors). chicken DT40 Tdp1-/-;hTDP1 cells + 20 nM CPT, ATP luminescence, 48 h. Potency, µM (series often up to 46.2 µM), without a hit: top-dose activity change, negative = growth inhibition, most hits filed as inhibitors. 420,000 compounds, 12% hits. AID 686979; note: potency is the fitted concentration of half-maximal effect; nearly all actives have a fitted effect of over 55% in size
#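 Cell growth measured by CellTiter-Glo luminescence after a minimum 48 h, 37 C compound exposure with 20 nM CPT in Tdp1-knockout DT40 cells stably expressing hTDP1, seeded 400/well; qHTS titration format.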
# RORg inh: blocks mouse ROR gamma transcriptional activity | P51450 | Drosophila S2 Gal4-RORgamma UAS-luciferase reporter, 20 h | Potency, µM (series often up to 53.6 µM), inactives show at the highest dose activity change, negative = inhibition, most hits filed as inhibitors | 310,000 compounds, 5.4% hits | AID 2551; note: potency is the fitted concentration of half-maximal effect; nearly all actives have a fitted effect of over 60% in size
# Target sequence (P51450 whole entry, looked up, the tested form may be a part): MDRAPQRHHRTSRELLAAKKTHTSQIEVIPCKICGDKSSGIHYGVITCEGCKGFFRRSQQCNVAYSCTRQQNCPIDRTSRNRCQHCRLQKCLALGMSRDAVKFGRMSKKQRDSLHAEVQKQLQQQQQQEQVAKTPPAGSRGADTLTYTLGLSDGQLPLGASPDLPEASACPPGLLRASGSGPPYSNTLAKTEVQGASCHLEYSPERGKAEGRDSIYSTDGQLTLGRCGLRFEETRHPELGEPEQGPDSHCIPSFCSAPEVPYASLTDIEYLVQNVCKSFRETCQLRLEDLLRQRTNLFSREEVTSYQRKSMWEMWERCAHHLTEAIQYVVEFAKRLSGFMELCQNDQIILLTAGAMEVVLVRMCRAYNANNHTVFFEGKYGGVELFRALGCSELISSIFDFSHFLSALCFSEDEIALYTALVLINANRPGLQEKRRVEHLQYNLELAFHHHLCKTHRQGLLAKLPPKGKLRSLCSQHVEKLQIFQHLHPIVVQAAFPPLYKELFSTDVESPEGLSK
#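 Compounds are pin-transferred onto Drosophila Schneider cells expressing a copper-inducible Gal4–ROR gamma transactivation domain fusion. After 1 hr, copper sulfate is added to 700 uM final; luciferase is read 20 hr later.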
# DT40 TDP1 no CPT: qHTS for Inhibitors of human tyrosyl-DNA phosphodiesterase 1 (TDP1): qHTS in cells in absence of CPT. DT40 Tdp1-/- hTDP1 cells, no CPT, ATP luminescence, 48 h. Potency, µM (doses to about 46.2 µM), for inactives: at the top dose activity change, negative = growth inhibition, actives largely listed as inhibitors. 420,000 compounds, 15% hits. AID 686978, 2013; note: potency is the fitted concentration of half-maximal effect; nearly all actives have a fitted effect of over 55% in size
#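 Growth kinetics read by CellTiter-Glo luminescence after ≥48 hr at 37 °C. Cells: DT40 Tdp1-/- stably carrying human TDP1, 400 per well, compound exposure in the absence of CPT (DMSO vehicle).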
# IL1B secr inh: blocks inflammasome-driven IL-1 beta release | THP-1 LPS/ATP IL-1B secretion, AlphaLISA, 16 h; stronger effect = lower value | activity change, % at 57.5 µM | 360,000 compounds, 4.7% hits | AID 743279; in the data active = activity change below about -50%; inconclusive = mostly about -30% to -49%
#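 Secreted IL-1B measured by AlphaLISA bead assay after 16 h compound exposure of THP-1 cells; compounds (final up to 57.5 uM) added 1 h before LPS (250 ng/mL) and ATP (1.25 mM) stimulation; lower signal means less secretion.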
# VP16 counter: Gal4-VP16 reporter inhibition counter-screen; Drosophila S2 Gal4-VP16 UAS-luciferase, luminescence, 20 h; Potency, µM (top dose mostly 53.6 µM), for inactives: at the highest dose activity, negative = inhibition, most hits filed as inhibitors; 310,000 compounds, 3.5% hits; AID 2546;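 note: Gal4-VP16 expression switched on by copper sulfate through the metallothionein promoter; potency is the fitted concentration of half-maximal effect; nearly all actives have a fitted effect of over 50% in size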
# ELG1 repair inh: inhibitors of ELG1-dependent DNA repair in HEK293T cells. HEK293T ELG1-luciferase reporter, luminescence, 16 h; DNA damage induced by 5-fluorouridine. Potency, µM (highest dose often 46.1 µM), without a hit: top-dose activity change, negative = inhibition, most hits filed as inhibitors. 330,000 compounds, 2.3% hits; note: potency is the fitted concentration of half-maximal effect; nearly all actives have a fitted effect of over 55% in size
#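 Reporter activity after DNA damage by 5-fluorouridine is monitored. Compound-treated cells incubate 16 hr at 37 °C, then ONE-Glo is added for 30 min before luminescence reading.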
# * marks the source's active call; other numbers are inactive results; ? = inconclusive; nt = not tested or not shown; [ ] = remark or other dose. Only some compounds are listed: those with a hit (about 21% of all), similar ones and a draw of the others. Unless noted, calls come from the whole dose curve; as a rule, active = well fitted curve in the direction sought with a large enough effect; inconclusive = small, poorly fitted or top-dose-only effect, or another doubt; inactive = no such curve, though single readings can be large; an effect the other way counts as inactive or inconclusive. % is set by controls: 0 for no effect and ±100 for the full control effect.
SMILES,DT40 TDP1 CPT,RORg inh,DT40 TDP1 no CPT,IL1B secr inh,VP16 counter,ELG1 repair inh
NC(=O)c1cc(S(=O)(=O)N2CCOCC2)ccc1Sc1ccccc1N,-2%,nt,-19%,-18,nt,3%
Cc1cccc(NC(=O)C(NS(=O)(=O)c2ccc3c(c2)oc(=O)n3C)C(C)C)c1 (stereo unspecified),-18%,nt,-1%,nt,nt,nt
CSc1ccc(NC(=O)N2CCC(C(=O)c3ccc(F)cc3)CC2)cc1,?,8%,?,-69*,0%,?
Cc1cccc(CN2CCC(CNC(=O)Cn3ncc4c([nH]c5ccccc54)c3=O)CC2)c1,-11%,-2%,3%,2,-6%,16%
Cc1oc(-c2ccc(F)cc2)nc1CN(Cc1ccccn1)CC1CCCO1 (stereo unspecified),?,-35%,29µM*,21,5%,-1%
COc1ccc(Cl)cc1CC=NNC(=O)c1ccncc1,9.2µM*,nt,12µM*,37,nt,nt
O=C(Nc1ccc(S(=O)(=O)N2CCCC2)cc1)c1ccc2c(=O)n3c(nc2c1)CCCCC3,?,?,16µM*,-5,-7%,10µM*
CCOC(=O)c1c(NC(=O)CC2SC(N)=NC2=O)sc(C)c1C (stereo unspecified),23µM*,?,-40%,-7,2%,-3%
Cc1[nH]c2ccccc2c1C(=O)CCl,2.6µM*,13µM*,3.7µM*,-107*,11µM*,?
COc1ccc(OC)c(-c2c(C#N)c(N)nc3c2c(=O)nc2sccn23)c1,5%,9%,-29%,100,3%,2%
COc1ccc(CCNc2oc(-c3ccccc3OC)nc2C#N)cc1,?,30%,?,?,-18%,-20%
Cc1cc(Cl)ccc1C(O)c1ncc(-c2cccc(C(F)(F)F)c2)[nH]1 (stereo unspecified),?,nt,?,0,nt,nt
COc1cccc(NC(=O)N(C)C[C@H]2Oc3ncc(Br)cc3C(=O)N([C@H](C)CO)C[C@H]2C)c1,0%,nt,?,-9,nt,nt
CCCC(=O)N1CCCC1(C)C(=O)Nc1cc(C)ccc1C (stereo unspecified),2%,nt,0%,28,nt,nt
COc1ccccc1OCCNC(=O)CCNS(=O)(=O)c1ccc(C)cc1,-28%,nt,-18%,-8,nt,nt
COc1ccc2[nH]c3c(c2c1)CC(C)NC3=O (stereo unspecified),?,3%,7.3µM*,?,-5%,?
COC(=O)C1=C[C@@H](C(=O)OC)[C@@H]2C3=C(C(=O)[C@@]2(CC(C)C)NC(=O)c2ccccc2)[C@H](C)n2c(=O)n(-c4ccccc4)c(=O)n2[C@@H]3C1,nt,-5%,nt,nt,7%,nt
CN(C)CC1CCC/C(=C/c2ccc(Cl)cc2)C1=O (stereo unspecified),0.52µM*,nt,0.58µM*,-24,nt,nt
Clc1ccc(OCCNCCc2ccccc2)cc1,?,-29%[1.91 µM],?,-53*,13%,-10%
COc1ccc(CN2CCCC(CO)(Cc3ccc(F)cc3)C2)c(OC)c1OC (stereo unspecified),15µM*,-9%,?,-16,-2%,?
C[C@H](CO)N1C[C@H](C)[C@@H](CN(C)Cc2ccncc2)Oc2c(NS(=O)(=O)c3cn(C)cn3)cccc2C1=O,6%,nt,-1%,28,nt,14%
COc1cccc(C(C)(O)c2nc(-c3ccccc3)cs2)c1 (stereo unspecified),16µM*,nt,18µM*,5,nt,nt
Cc1ccc(CSc2ccc3nnc(CCNS(=O)(=O)c4ccc(C)cc4)n3n2)cc1,16µM*,nt,?,nt,nt,nt
CC(OC(=O)c1cc(S(=O)(=O)N2CCOCC2)ccc1F)C(=O)NCc1ccc2c(c1)OCO2 (stereo unspecified),9%,nt,0%,-10,nt,-1%
COc1cc(OC)cc(C(=O)NC(=S)Nc2ccc3c4c(cccc24)CC3)c1,-29%,?,-17%,-1,5.6µM*,-4%
SMILES,DT40 TDP1 CPT,RORg inh,DT40 TDP1 no CPT,IL1B secr inh,VP16 counter,ELG1 repair inh
CN(C)c1nc(NCc2ccccc2)nc(SCC(=O)Nc2ccc(Cl)c(Cl)c2)n1,21µM*,?,?,0,-18%,-28%
CCOCc1c(C(=O)Nc2ccccc2N2CCN(C)CC2)oc2ccccc12,8.2µM*,nt,10µM*,-57*,nt,?
Cc1nc2ccc(C(=O)N3c4ccccc4N=C(c4ccc5c(c4)OCO5)C3C(=O)NCc3ccccc3)cc2[nH]1 (stereo unspecified),2.1µM*,nt,1.6µM*,-2,nt,nt
COc1ccc2cc(CCNC(=O)c3cc4ccccc4o3)c(=O)[nH]c2c1,21µM*,34%,?,-11,-4%,-8%
C[C@H](NC(=O)c1cc2c(cn1)[nH]c1ccccc12)C(=O)O,?,-6%,?,13,-5%,1%
O=[N+]([O-])c1ccccc1CNC(Cc1ccccc1)c1ccccc1 (stereo unspecified),-9%,-7%,-10%,-2,3%,-6%
CSc1nc2ccc3nc(NC(=O)C4COc5ccccc5O4)sc3c2s1 (stereo unspecified),?,10µM*,?,-21,-19%,?
COc1ccccc1Cn1c(=O)c2ccccc2n2c(Sc3ncnc4sccc34)nnc12,21µM*,11µM*,21µM*,-85*,?,?
CCc1nnc(NC(=O)CN2CCN(Cc3cccc(F)c3)CC2)s1,-19%,10%,10%,30,4%,5%
COc1ccc(C2CC(O)(c3ccccc3)Oc3cc(OC)c(OC)c(OC)c32)cc1 (stereo unspecified),?,-16%,?,0,?,-17%
N#C/C(=C\c1cc([N+](=O)[O-])c(N2CCOCC2)cc1N1CCOCC1)c1nc2ccccc2[nH]1,?,?,23µM*,?,-6%,21µM*
CC(C)(C)OC(=O)N1CCC(c2c(C(=O)NCC3CCN(C4CCCC4)C3)cnn2-c2cccc(Cl)c2)CC1 (stereo unspecified),?,-8%,?,-56*,-4%,6%
OCCCn1c(-c2ccccc2)csc1=Nc1ccccc1,23µM*,?,16µM*,-2,-11%,-25%
COC(=O)[C@@H]1[C@@H](C#N)C2(c3ccccc3-c3ccccc32)N(c2ccc(Cl)cc2)N1C#N,3.3µM*,16µM*,3.7µM*,?,10µM*,-20%
CCN1CCN(c2ccc(N=Cc3ccccc3O)cc2)CC1,-14%,-24%,?,62,2%,-14%
COc1cc(CCCN2C(N)=NC[C@H]2Cc2ccc(O)cc2)cc(OC)c1OC,-26%,-24%,3%,13,5%,3%
O=C(CCCc1c[nH]c2ccccc12)NCc1ccccc1F,?,34%,-10%,-1,-8%,-7%
COc1ccc(-n2nc(C(=O)NCC(=O)NCCc3ccc(OC)c(OC)c3)c3ccccc3c2=O)cc1,?,34%,?,0,-19%,16µM*
COc1ccc(C(=O)c2ccc(N3CCOCC3)cc2)c(OC)c1,?,16%,?,-18,5%,8%
